Experimental data as given in a collection of fitness landscapes (doi:10.1016/j.celrep.2020.107928).
In all, about 81,000 sequences were measured (“one-hybrid fitness for binding NBS DNA”: median about -0.1, highest 2% from about 0.36 on). This excerpt belongs to a sample that is enriched for the highest values.

B1: Caulobacter ParB omega fusion; a variant is named by its letters at X, in order, B8GW30 (parent)
chain: MESVVVGEPGMSEGRRGLGRGLSALLGEVDAAPAQAPGEQLGGSREAPIEILQRNPDQPRRTFREEDLEDLSNSIREKGVLQPILVRPSPDTAGEYQIVAGERAWRAAQRAGLKTVPIMVRELDDLAVLEIGIIENVQRADLNVLEEALSYKVLMEKFERTQENIAQTIGKSXSHVANXMRLLXLPDEVQSYLVSGELTAXHARAIAAAADPVALAKQIIEGGLSVRETEALARKAPNLSAGKSKGGRPPRVKDTDTQALESDLSSVLGLDVSIDHRGSTGTLTITYATLEQLDDLCNRLTRGI

Variants of: B1
Experiment: one-hybrid fitness for binding NBS DNA (the Noc-binding site; scaled: cognate 1, non-cognate 0); higher = stronger binding
Conditions: with NBS DNA site
Method in brief: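 Fitness is the rescaled log change in variant-to-wild-type read ratio, measured by Illumina sequencing of plasmids before and after bacterial one-hybrid selection. The scale puts cognate at 1 and non-cognate at 0. Selection of Caulobacter ParB libraries, four specificity codons randomised, took place in E. coli USO with a HIS3 reporter, site 19 bp from the promoter, over 48 hours at 37°C on M9-minus-histidine with 0.1 mM IPTG and 5 mM 3-AT.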

Row | Variant | one-hybrid fitness for binding NBS DNA
1 | DSRA | ≤ 0.2
2 | DIFG | ≤ 0.2
3 | WLHF | ≤ 0.2
4 | EQLL | ≤ 0.2
5 | LLDV | ≤ 0.2
6 | GYFR | ≤ 0.2
7 | QKND | ≤ 0.2
8 | QKDT | 0.401
9 | QKNN | 0.203
10 | QKNT | 0.639
11 | GYDR | ≤ 0.2
12 | FATT | ≤ 0.2
13 | GEDG | ≤ 0.2
14 | RAGT | 0.443
15 | RFGT | ≤ 0.2
16 | RPGT | ≤ 0.2
17 | RAGG | ≤ 0.2
18 | RSGT | 0.425
19 | RAGF | ≤ 0.2
20 | RIGT | 0.403
21 | RNGT | ≤ 0.2
22 | RCGT | 0.462
23 | RIGQ | ≤ 0.2
24 | RHGT | 0.344
25 | CETT | ≤ 0.2

Row | Variant | one-hybrid fitness for binding NBS DNA
26 | LWGM | ≤ 0.2
27 | HAAD | ≤ 0.2
28 | HAFN | ≤ 0.2
29 | VLQG | ≤ 0.2
30 | QGVT | ≤ 0.2
31 | QCVT | 0.428
32 | QPVT | 0.269
33 | DKKT | ≤ 0.2
34 | QKVT | 0.44
35 | QKKT | 0.774
36 | QKVG | ≤ 0.2
37 | CKVS | ≤ 0.2
38 | ENAK | ≤ 0.2
39 | LWKN | ≤ 0.2
40 | VVCT | ≤ 0.2
41 | GSCC | ≤ 0.2
42 | HRFR | ≤ 0.2
43 | RRNF | 0.281
44 | RRDD | ≤ 0.2
45 | RRDS | 0.58
46 | RRNS | 0.678
47 | RRDP | ≤ 0.2
48 | RRNC | 0.343
49 | ADSL | ≤ 0.2
50 | MLMV | ≤ 0.2

Row | Variant | one-hybrid fitness for binding NBS DNA
51 | CATV | ≤ 0.2
52 | SVNP | ≤ 0.2
53 | VMPY | ≤ 0.2
54 | MHHD | ≤ 0.2
55 | QRLS | 0.603
56 | QRLP | ≤ 0.2
57 | QRLN | 0.308
58 | QCLH | ≤ 0.2
59 | QRLD | ≤ 0.2
60 | QRLH | 0.453
61 | LGRE | ≤ 0.2
62 | ACPI | ≤ 0.2
63 | REGM | ≤ 0.2
64 | TASA | ≤ 0.2
65 | RQSR | 0.474
66 | RQQD | ≤ 0.2
67 | RQDR | ≤ 0.2
68 | RQQS | 0.429
69 | RQWR | 0.244
70 | RQPR | ≤ 0.2
71 | RQNR | 0.559
72 | RQRR | 0.717
73 | RQSH | ≤ 0.2
74 | RQND | ≤ 0.2
75 | RQQP | ≤ 0.2

Row | Variant | one-hybrid fitness for binding NBS DNA
76 | RQSD | ≤ 0.2
77 | ARKV | ≤ 0.2
78 | NQVL | ≤ 0.2
79 | FWRE | ≤ 0.2
80 | DFAH | ≤ 0.2
81 | PFPI | ≤ 0.2
82 | KFHC | ≤ 0.2
83 | LPAH | ≤ 0.2
84 | KTKA | ≤ 0.2
85 | EELL | ≤ 0.2
86 | PSMT | ≤ 0.2
87 | RQHH | ≤ 0.2
88 | RQHR | 0.476
89 | RQQK | ≤ 0.2
90 | RQHD | ≤ 0.2
91 | RQQG | ≤ 0.2
92 | RQGN | ≤ 0.2
93 | RQQT | 0.441
94 | RQLR | 0.359
95 | RQYR | 0.368
96 | RQGS | 0.408
97 | RQIR | ≤ 0.2
98 | RQGP | ≤ 0.2
99 | CNHR | ≤ 0.2
100 | SRDF | ≤ 0.2

Row | Variant | one-hybrid fitness for binding NBS DNA
101 | GICT | ≤ 0.2
102 | HHHV | ≤ 0.2
103 | ISLV | ≤ 0.2
104 | PQPQ | ≤ 0.2
105 | SHQT | ≤ 0.2
106 | RQGR | 0.447
107 | RQQR | 0.475
108 | RQVR | 0.258
109 | RQAR | 0.427
110 | RQAP | ≤ 0.2
111 | RQGD | ≤ 0.2
112 | RQGH | ≤ 0.2
113 | RQKG | ≤ 0.2
114 | RQQN | ≤ 0.2
115 | RQQH | ≤ 0.2
116 | RQFR | 0.262
117 | RQKR | 0.752
118 | IAMG | ≤ 0.2
119 | HHPA | ≤ 0.2
120 | HPHL | ≤ 0.2
121 | TLMC | ≤ 0.2
122 | PVFR | ≤ 0.2
123 | FHGR | ≤ 0.2
124 | QHHG | ≤ 0.2
125 | RYFG | ≤ 0.2

Row | Variant | one-hybrid fitness for binding NBS DNA
126 | RQHP | ≤ 0.2
127 | RQHS | 0.468
128 | RQRS | 0.6
129 | RQCR | 0.394
130 | RQCS | 0.278
131 | RQCN | ≤ 0.2
132 | RQRN | 0.221
133 | RQYS | 0.322
134 | RQHN | ≤ 0.2
135 | TYVN | ≤ 0.2
136 | IGSF | ≤ 0.2
137 | FTRC | ≤ 0.2
138 | PRTW | ≤ 0.2
139 | QSHY | 0.201
140 | QTHP | ≤ 0.2
141 | QTHS | 0.585
142 | QTHH | 0.44
143 | QTHD | ≤ 0.2
144 | QTHY | 0.384
145 | QTHF | ≤ 0.2
146 | QTHN | 0.297
147 | YMSF | ≤ 0.2
148 | HSWC | ≤ 0.2
149 | ATGK | ≤ 0.2
150 | YNLW | ≤ 0.2

Row | Variant | one-hybrid fitness for binding NBS DNA
151 | DVCT | ≤ 0.2
152 | DEDT | ≤ 0.2
153 | PSQV | ≤ 0.2
154 | DYHC | ≤ 0.2
155 | RKWK | ≤ 0.2
156 | AQNL | ≤ 0.2
157 | RRHH | 0.525
158 | RRHN | 0.331
159 | RRHS | 0.681
160 | RRHK | 0.267
161 | RRHD | ≤ 0.2
162 | RRHP | ≤ 0.2
163 | VSMF | ≤ 0.2
164 | PDIW | ≤ 0.2
165 | QSTA | 0.219
166 | QITA | ≤ 0.2
167 | QSMA | ≤ 0.2
168 | QCMA | 0.303
169 | QSWA | ≤ 0.2
170 | QRWA | 0.432
171 | QRCA | 0.609
172 | QRTA | 0.6
173 | QACA | ≤ 0.2
174 | QRMA | 0.549
175 | QHCA | ≤ 0.2

Row | Variant | one-hybrid fitness for binding NBS DNA
176 | QIWA | ≤ 0.2
177 | FHAS | ≤ 0.2
178 | ENIG | ≤ 0.2
179 | LRKN | ≤ 0.2
180 | PCWT | ≤ 0.2
181 | QWRA | ≤ 0.2
182 | QSLA | ≤ 0.2
183 | QCLA | 0.304
184 | QPSA | ≤ 0.2
185 | QRSA | 0.566
186 | QRRA | 0.674
187 | QRPA | 0.207
188 | QRLA | 0.547
189 | QSSA | ≤ 0.2
190 | QRIA | 0.436
191 | DRRA | ≤ 0.2
192 | QCIA | 0.25
193 | TTVS | ≤ 0.2
194 | YHRS | ≤ 0.2
195 | YKRY | ≤ 0.2
196 | IDDD | ≤ 0.2
197 | SRTS | ≤ 0.2
198 | TNTI | ≤ 0.2
199 | CWVC | ≤ 0.2
200 | RTKL | ≤ 0.2

Row | Variant | one-hybrid fitness for binding NBS DNA
201 | CLGT | ≤ 0.2
202 | QPYA | ≤ 0.2
203 | QRYA | 0.588
204 | QREA | 0.288
205 | RATL | ≤ 0.2
206 | AQRI | ≤ 0.2
207 | VVMC | ≤ 0.2
208 | QSSK | ≤ 0.2
209 | QRCK | 0.388
210 | QRWK | 0.239
211 | QRSK | 0.396
212 | QCCK | ≤ 0.2
213 | QRRK | 0.747
214 | QRPK | ≤ 0.2
215 | QSCK | ≤ 0.2
216 | QSHK | ≤ 0.2
217 | QCHK | ≤ 0.2
218 | QRHK | 0.432
219 | QCSK | ≤ 0.2
220 | YTTG | ≤ 0.2
221 | PILC | ≤ 0.2
222 | GPWT | ≤ 0.2
223 | TTST | ≤ 0.2
224 | PSAI | ≤ 0.2
225 | LWNA | ≤ 0.2

Row | Variant | one-hybrid fitness for binding NBS DNA
226 | HNMG | 0.257
227 | QRAK | 0.373
228 | QRIK | 0.213
229 | QRFK | 0.295
230 | QRDK | ≤ 0.2
231 | QSGK | ≤ 0.2
232 | QRYK | 0.381
233 | QCNK | ≤ 0.2
234 | QCGK | ≤ 0.2
235 | QRNK | 0.488
236 | QCAK | ≤ 0.2
237 | QRGK | 0.445
238 | QREK | ≤ 0.2
239 | TYVS | ≤ 0.2
240 | MKIS | ≤ 0.2
241 | KICD | ≤ 0.2
242 | FCSG | ≤ 0.2
243 | FRQA | ≤ 0.2
244 | QCQK | ≤ 0.2
245 | QRQK | 0.365
246 | QSQK | ≤ 0.2
247 | QSYT | 0.347
248 | QPYT | ≤ 0.2
249 | QCYT | 0.503
250 | QSRT | 0.723

Row | Variant | one-hybrid fitness for binding NBS DNA
251 | QPRT | ≤ 0.2
252 | QCRT | 0.857
253 | QNYT | ≤ 0.2
254 | GPRT | 0.369
255 | GCRT | ≤ 0.2
256 | QNRT | 0.292
257 | GPYT | ≤ 0.2
258 | VDRR | ≤ 0.2
259 | QPAL | ≤ 0.2
260 | PSKA | ≤ 0.2
261 | SGLS | ≤ 0.2
262 | RPAY | ≤ 0.2
263 | SNWT | ≤ 0.2
264 | PAIL | ≤ 0.2
265 | HYHS | ≤ 0.2
266 | FRPV | ≤ 0.2
267 | PPFR | ≤ 0.2
268 | QART | 0.716
269 | QIYT | 0.335
270 | QIPT | ≤ 0.2
271 | QLYT | 0.355
272 | QIRT | 0.608
273 | QLLT | 0.33
274 | QAYT | 0.322
275 | QALT | 0.352

Row | Variant | one-hybrid fitness for binding NBS DNA
276 | QHRT | 0.681
277 | QHYT | 0.359
278 | QHLT | 0.337
279 | QLRT | 0.668
280 | ALLT | ≤ 0.2
281 | QWRW | ≤ 0.2
282 | HELN | ≤ 0.2
283 | VNET | ≤ 0.2
284 | TDND | ≤ 0.2
285 | QYNF | ≤ 0.2
286 | HKPS | ≤ 0.2
287 | SLTE | ≤ 0.2
288 | AVAW | ≤ 0.2
289 | DTKR | 0.321
290 | NTKR | 0.255
291 | QTVR | 0.558
292 | QTKR | 1.15
293 | VQPA | ≤ 0.2
294 | YAHE | ≤ 0.2
295 | QHRP | 0.201
296 | QHRH | 0.494
297 | QHRD | 0.234
298 | QHYH | ≤ 0.2
299 | QHYS | 0.324
300 | QHRS | 0.627

Row | Variant | one-hybrid fitness for binding NBS DNA
301 | SNPD | ≤ 0.2
302 | YDCG | ≤ 0.2
303 | IGGI | ≤ 0.2
304 | EAAG | ≤ 0.2
305 | QLSN | ≤ 0.2
306 | QLRR | 0.943
307 | QLER | 0.266
308 | QLPR | 0.232
309 | QLRD | ≤ 0.2
310 | QLIR | 0.294
311 | QLSP | ≤ 0.2
312 | QLAR | 0.478
313 | QLAP | ≤ 0.2
314 | QLYR | 0.425
315 | QLFR | 0.329
316 | QLSR | 0.464
